A selection: hits, their analogues and other compounds. The true share with any hit is near 7.4%.
FLuc counter: counter-screen for miR-21 project: firefly luciferase inhibitors or activators | P08659 | purified FLuc, Km substrates, luminescence inhibition | Potency, µM (top dose mostly 57.5 µM), for the others: top-dose activity change, negative = inhibition, most hits filed as inhibitors | 360,000 tested, 6.9% active | AID 588342;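 further: plate controls were vehicle for no effect and reference inhibitor for full effect; nearly all actives have a fitted effect of over 55% in size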
Target sequence (P08659 whole entry, looked up): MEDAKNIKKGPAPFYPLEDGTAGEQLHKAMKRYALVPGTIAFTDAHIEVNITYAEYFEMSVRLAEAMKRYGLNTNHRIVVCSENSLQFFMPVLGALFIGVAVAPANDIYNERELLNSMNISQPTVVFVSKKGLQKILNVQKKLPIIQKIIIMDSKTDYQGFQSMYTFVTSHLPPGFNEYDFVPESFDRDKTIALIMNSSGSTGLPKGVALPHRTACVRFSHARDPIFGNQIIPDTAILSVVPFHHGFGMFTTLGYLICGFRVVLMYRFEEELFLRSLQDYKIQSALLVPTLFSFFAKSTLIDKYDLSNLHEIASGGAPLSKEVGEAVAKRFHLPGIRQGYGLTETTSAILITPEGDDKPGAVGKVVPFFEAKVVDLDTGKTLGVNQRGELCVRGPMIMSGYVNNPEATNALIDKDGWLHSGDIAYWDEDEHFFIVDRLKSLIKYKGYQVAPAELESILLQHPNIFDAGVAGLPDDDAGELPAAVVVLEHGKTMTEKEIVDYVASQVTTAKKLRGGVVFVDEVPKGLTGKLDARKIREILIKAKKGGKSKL
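Purified P. pyralis luciferase (10nM final) with 10uM D-luciferin and 10uM ATP (Km levels) in 50mM Tris acetate pH 7.5, 10mM Mg acetate, 0.01% Tween-20, 0.05% BSA; qHTS 6-point titration, ~60 µM downward; luminescence read.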
SMN2 splice up: SMN2 splice variant enhancement; HEK293 SMN2-luciferase splicing reporter, luminescence, 30-36 h; Potency, µM (highest dose often 46.1 µM), for the others: at the highest dose activity change, positive = activation, hits mostly activators; 210,000 tested, 2.8% active; further: % of control where 0% means no effect; nearly all actives have a fitted effect of over 55% in size
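qHTS luciferase splicing reporter: luminescence rises when SMN2 exon 7 is included in transfected HEK293 cells. Compound exposure lasted 30-36 h at 37C, with 4.5 mM final sodium butyrate as control, followed by a ONE-Glo read.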
NPC1 prom act: activates the NPC1 promoter. Huh7 NPC1 promoter luciferase reporter, 24 h. Potency, µM (doses to about 9.22 µM), for inactives: at the highest dose activation, hits mostly activators. 320,000 tested, 2.4% active; further: % of control where 0% means no effect; nearly all actives have a fitted effect of over 60% in size
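Huh7 reporter cells (NPC1 promoter driving luciferase) are dosed with compound for 24 h at 37 °C, 5% CO2; luciferase detection reagent is then added and luminescence measured after 10 min at ambient temperature.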
ELG1 genotox: induces genotoxicity in HEK293T cells with luciferase-tagged ELG1 | HEK293T ELG1-luciferase reporter, luminescence, 16 h | Potency, µM (series often up to 46 µM), inactives show at the top dose activity change, positive = activation, most hits filed as activators | 330,000 tested, 1.3% active | AID 504466; further: % of control where 0% means no effect; nearly all actives have a fitted effect of over 60% in size
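Quantitative HTS format in 1536-well plates. HEK293T ELG1-luciferase reporter cells receive test compound and are incubated 16 hr at 37 °C, 5% CO2; ONE-Glo added, 30 min room temperature, then luminescence read.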
Rab9 promoter act: activators of Rab9 promoter. Huh7 Rab9 promoter-luciferase reporter, luminescence, 24 h. Potency, µM (highest dose often 9.22 µM), for inactives: top-dose activation, negative = inhibition, usual class: activators. 320,000 tested, 2.8% active. AID 485297; further: % of control where 0% means no effect; nearly all actives have a fitted effect of over 60% in size
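Huh7 cells stably carrying a Rab9 promoter-luciferase reporter, 1500 cells per well in OP-MEM I with 10% FBS, treated with compound 24 hours at 37C. Luciferase activity read by luminescence after 10 minutes with Amplite reagent.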
* marks the source's active call; other numbers are inactive results; [ ] = dose if it differs, or a comment. The call rests on the fitted dose curve; in most records, active means well fitted curve in the direction sought with a large enough effect; inconclusive means small, poorly fitted or top-dose-only effect, or another doubt; inactive means no such curve, though single readings can be large; an effect the other way counts as inactive or inconclusive. Potency means the concentration at half of the fitted maximal effect.

`CC(C)(C)N=Cc1cc(-c2ccccc2)sc1O` gave FLuc counter 5.4µM*, SMN2 splice up 22%, NPC1 prom act 2.8µM*, ELG1 genotox 9.2µM* and Rab9 promoter act 2.2µM*.
`O=C(Cc1cccs1)N/N=C/c1ccccn1` gave FLuc counter -13%, NPC1 prom act 0%, ELG1 genotox 2% and Rab9 promoter act 17%.
CCCc1ccc(-c2cc(C(=O)N/N=C/c3ccc([N+](=O)[O-])o3)c3ccccc3n2)cc1 was read as FLuc counter 0.15µM*, SMN2 splice up 4%, NPC1 prom act 9%, ELG1 genotox inconclusive and Rab9 promoter act inconclusive.
For O=C(Nc1ccc(F)cc1F)c1cc2nc3c(c(C(F)(F)F)n2n1)CCCC3 the results were FLuc counter 0.6µM*, SMN2 splice up 17%, NPC1 prom act 1.1µM*, ELG1 genotox inconclusive and Rab9 promoter act 0.56µM*.
`CC(C)CC(=O)Nc1cccc(C(=O)Nc2ccccc2C(=O)O)c1` gave FLuc counter 15µM*, SMN2 splice up 14%, NPC1 prom act -2%, ELG1 genotox -1% and Rab9 promoter act -3%.
For O=C(O)c1cc(-c2ccncc2)nc2ccccc12 the results were SMN2 splice up -9%[9.22 µM].
Screening COc1cc(OC)c(OC)cc1/C=C/c1nc2cc3ccccc3cc2c(=O)n1-c1ccc(F)cc1F returned FLuc counter -18%.
`Cc1ccccc1-c1nc(-c2ccc(NC(=O)c3cccs3)cc2)no1` gave FLuc counter 13µM*, SMN2 splice up -8%, NPC1 prom act inconclusive, ELG1 genotox 2% and Rab9 promoter act 4µM*.
`Cc1c(-c2cccc(NC(=O)Nc3ccc(Cl)cc3)c2)nc2ncccn12` gave FLuc counter 11µM*.
For CC(N)(C(=O)O)c1cccc(CC(=O)O)c1 (stereo not drawn) the results were SMN2 splice up 0%.
O=C(O)CCC(=O)Nc1ccc2c(c1)oc1ccccc12 was read as FLuc counter 24µM*, SMN2 splice up 17%, NPC1 prom act 2%, ELG1 genotox 15% and Rab9 promoter act -5%.
Screening COc1ccc(/C(O)=C(\C#N)c2nc3ccccc3n2C)cc1OC returned FLuc counter -17%, SMN2 splice up -15%, NPC1 prom act 0%, ELG1 genotox 3% and Rab9 promoter act 0%.
`CCOc1ccc(C(=O)/C=C/Nc2ccc(S(=O)(=O)N=C(N)N)cc2)cc1` gave FLuc counter -6%, SMN2 splice up 23%, NPC1 prom act 7%, ELG1 genotox inconclusive and Rab9 promoter act 0%.
`COc1ccc(-c2cnc3c(-c4ccc(F)cc4)cnn3c2N)cc1` gave FLuc counter 0.6µM*, NPC1 prom act 0.4µM*, ELG1 genotox inconclusive and Rab9 promoter act 0.32µM*.
For N#Cc1c(-n2ncnc2-c2ccc(F)cc2)sc2c1CCCCC2 the results were FLuc counter 0.43µM* and SMN2 splice up -11%.
For Cc1ccc(NC(=S)NCCc2ccccc2)nc1 the results were FLuc counter 17µM*, SMN2 splice up 25µM*, NPC1 prom act 27%, ELG1 genotox inconclusive and Rab9 promoter act inconclusive.
CC(=O)O[C@H]1CC[C@@]2(C)C(=CC[C@@H]3[C@H]4CC[C@@H]([C@H](C)C(=O)O)[C@]4(C)CC[C@H]32)C1 was read as SMN2 splice up 2%[9.22 µM].
For COc1ccc(-c2csc(Nc3ncccn3)n2)cc1C the results were FLuc counter -16%, NPC1 prom act 0.71µM*, ELG1 genotox inconclusive and Rab9 promoter act 0.18µM*.
For CC(C)(C)n1ncc2c(=O)n(Cc3ccc([S+](=O)([O-])N4CCOCC4)cc3)cnc21 the results were FLuc counter 4%.
Cc1ccc(-c2cn(-c3cccc(Cl)c3)c(S(=O)(=O)CC(=O)Nc3cccc(C)c3)n2)cc1 was read as FLuc counter -13% and SMN2 splice up 16µM*.
`CC(=O)c1cccc(N=Cc2c(O)c3ccccc3oc2=O)c1` gave FLuc counter 1.7µM*, NPC1 prom act -5%, ELG1 genotox 2% and Rab9 promoter act -1%.
NC(=O)CCC(NC(=O)c1ccc(Cl)cc1)C(=O)NCCc1ccc2c(c1)OCCO2 (stereo not drawn) was read as FLuc counter 5%, NPC1 prom act -9%, ELG1 genotox 0% and Rab9 promoter act -4%.
For Brc1ccc(-c2csc(N3CCOCC3)n2)cc1 the results were FLuc counter 8.5µM*, NPC1 prom act inconclusive, ELG1 genotox -14% and Rab9 promoter act 4µM*.
`COc1ccc(CSc2nc3ncccc3[nH]2)cc1` gave FLuc counter 19µM*.
For O=C(O)c1ccc(N2CCCCC2)cc1O the results were FLuc counter 15µM*, NPC1 prom act 16%, ELG1 genotox 6% and Rab9 promoter act 1%.
For CCc1ccc(NC(=O)c2ccccc2Br)cc1 the results were FLuc counter 11µM*, SMN2 splice up 13µM*, NPC1 prom act 1.4µM*, ELG1 genotox -13% and Rab9 promoter act 2µM*.
COc1ccccc1/C=C/C=N/NC(=O)c1cccs1 was read as FLuc counter 11µM*, NPC1 prom act 2.5µM*, ELG1 genotox inconclusive and Rab9 promoter act 3.2µM*.
Screening O=C(COc1ccccc1Cl)Nc1ccc(-c2nc3ccccc3s2)cc1 returned FLuc counter -2% and SMN2 splice up 0.79µM*.
For CC(C)C(=O)Nc1ccccc1OCc1cc(=O)n2ccccc2n1 the results were FLuc counter -8%.
For COC(=O)c1c(C(=O)OC)c(-c2cccc(Cl)c2)n2c1CS(=O)(=O)C2 the results were FLuc counter 1%, NPC1 prom act 2%, ELG1 genotox 1% and Rab9 promoter act -1%.
For O=C(O)Cc1ccc(OCc2ccc(Cl)nc2)cc1 the results were FLuc counter 15µM*, SMN2 splice up -3%, NPC1 prom act 9%, ELG1 genotox -10% and Rab9 promoter act 1%.
For O=C(Nc1cccc(-c2nc3cc(Cl)ccc3o2)c1)c1ccc(F)cc1 the results were FLuc counter -1%.

Screening data (PubChem)
